Structures are written as SMILES. The panel holds about 83,000 compounds, 20% with a hit somewhere; the sample as a whole holds those more often.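 In brief: 96-well plates, 48 h treatment, single concentration, percent growth endpoint.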 Values without a mark were called inactive. The source made the active and inactive calls. The calls were made as follows: active = growth percent below 10; inactive = the rest.

Among the test systems are NCI-H23 lung; NCI-H226 lung; NCI-H322M lung; HOP-62 NSCLC; NCI-H460 lung; HOP-92 NSCLC; NCI-H522 lung; A549/ATCC NSCLC; 786-0 renal; COLO 205 colon.
Assay in all cases: NCI-60 one-dose screen, 48 h (100 = growth as untreated, 0 = no growth, -100 = all killed)
Common to all, as to conditions: 10 µM unless noted

`CCN(CC)CCN1C(=O)c2cccc3c(/C=C/CN4C(=O)c5cccc6cccc(c56)C4=O)ccc(c23)C1=O`: the growth is 98.1% in the test with NCI-H23 lung; 92.7% in the test with NCI-H226 lung; 97.4% in the test on NCI-H322M lung; 89.5% with HOP-62 NSCLC; 98.7% in the test with NCI-H460 lung; 88.1% in the test with HOP-92 NSCLC. The growth with NCI-H522 lung is 97.9%; in the test with A549/ATCC NSCLC, 98.8%; with 786-0 renal, -9.45% (active); in the test on COLO 205 colon, 80.7%.

Turning to `Cc1ccc(NC(=O)Cn2c(Br)nc3c2c(=O)n(C)c(=O)n3C)cc1`, the growth is 22.7% with NCI-H23 lung; -13.2% (active) in the test with NCI-H226 lung; 30.6% in the test with NCI-H322M lung; 6.37% (active) with HOP-62 NSCLC; 14.6% in the test with NCI-H460 lung; -2.3% (active) with HOP-92 NSCLC. Also, the growth with NCI-H522 lung was 62.6%; with A549/ATCC NSCLC, 27.1%; in the test on 786-0 renal it was -67.1% (active); in the test with COLO 205 colon, 19.5%.

As to `O=S(=O)(Nc1cc(Sc2cccc3cccnc23)c(O)c2ccccc12)c1ccccc1`, the growth in the test with NCI-H23 lung was 28.8%; in the test with NCI-H226 lung, 46.3%; in the test with NCI-H322M lung, 28.3%; with HOP-62 NSCLC it was 47.3%; with NCI-H460 lung, 3.5% (active); in the test with HOP-92 NSCLC, 33.1%. Also, the growth was -37.3% (active) with NCI-H522 lung, 15.7% in the test with A549/ATCC NSCLC, 36.6% in the test on 786-0 renal and -47.6% (active) with COLO 205 colon.

As to `Cc1c2cccnc2c(C)c2c1c1cc(CO)ccc1n2C`, the growth in the test on NCI-H23 lung is 30.6%; in the test on NCI-H226 lung it was -33.4% (active); with NCI-H322M lung it was 26.8%; in the test with HOP-62 NSCLC, 30.5%; in the test on NCI-H460 lung, 0.162% (active); in the test on HOP-92 NSCLC, 32.9%. The growth is 30.3% in the test on NCI-H522 lung, 20.9% in the test with A549/ATCC NSCLC, 22.6% in the test with 786-0 renal and 19.1% in the test on COLO 205 colon.

As for `N#Cc1c(-c2ccccc2)nc(SCc2nnc(-c3ccc(Cl)cc3)o2)[nH]c1=O`, the growth with NCI-H23 lung is 105%; with NCI-H226 lung, 97.2%; in the test on NCI-H322M lung, 104%; with HOP-62 NSCLC, 63.7%; in the test on NCI-H460 lung, 105%; with HOP-92 NSCLC, 78.8%. For the same compound, the growth with NCI-H522 lung is 71.2%; in the test with A549/ATCC NSCLC, 78.2%; in the test on 786-0 renal, 89.2%; in the test on COLO 205 colon, 89.3%.

As for `C#COc1cccc(Nc2ncnc3cc(NC(=O)[C@@H](C)Cl)ccc23)c1`, the growth is 22.8% [6.25 µM] in the test on NCI-H23 lung; 41.4% [6.25 µM] in the test with NCI-H226 lung; 38.9% [6.25 µM] in the test with NCI-H322M lung; 7.46% [6.25 µM] (active) in the test on HOP-62 NSCLC; 6.36% [6.25 µM] (active) in the test on NCI-H460 lung; 57.5% [6.25 µM] with HOP-92 NSCLC. The growth with NCI-H522 lung is -34.7% [6.25 µM] (active); in the test on A549/ATCC NSCLC, 6.69% [6.25 µM] (active); with 786-0 renal, 17% [6.25 µM]; in the test on COLO 205 colon, 3.72% [6.25 µM] (active).

Take `COc1ccc2c(c1)c(/C(O)=C1\COC(=O)C1=O)cn2Cc1ccc(F)cc1`: the growth was 110% in the test with NCI-H23 lung; 90.4% with NCI-H226 lung; 101% in the test on NCI-H322M lung; 112% in the test on HOP-62 NSCLC; 103% in the test on NCI-H460 lung; 72.1% with HOP-92 NSCLC. The growth with NCI-H522 lung was 73.9%; in the test with A549/ATCC NSCLC, 101%; in the test on 786-0 renal it was 96.1%; with COLO 205 colon, 108%.

As to `O=C(Nc1ncc(Cc2cc(C(F)(F)F)ccc2Cl)s1)c1cccs1`, the growth in the test with NCI-H23 lung was 58.2%; with NCI-H226 lung, 76.5%; with NCI-H322M lung, 65.5%; in the test on HOP-62 NSCLC, 42.5%; in the test with NCI-H460 lung it was 32.2%; in the test with HOP-92 NSCLC it was 47.1%. The growth was 35.2% in the test on NCI-H522 lung, 37.8% in the test with A549/ATCC NSCLC, 79.6% in the test on 786-0 renal and 56.2% in the test with COLO 205 colon.

For the compound `CCCCCCCC/C=C\CCCCCCCCOc1ccc(CC(=O)NCC[N+]2(C)CCOCC2)cc1`, the growth with NCI-H23 lung is 78.9%; in the test with NCI-H226 lung, 71.1%; in the test with NCI-H322M lung, 88.1%; in the test on HOP-62 NSCLC, 30.7%; with NCI-H460 lung, 54.9%; in the test on HOP-92 NSCLC, 66.5%. Also, the growth in the test with NCI-H522 lung was 69.5%; with A549/ATCC NSCLC, 88.7%; with 786-0 renal, 67.7%; with COLO 205 colon, -14.8% (active).

Take `C=C(c1ccc(OC)c(/C=C/C(=O)c2ccc3c(c2)OCO3)c1)c1cc(OC)c(OC)c(OC)c1`: the growth was 15.9% in the test with NCI-H23 lung; -40.4% (active) in the test with NCI-H226 lung; 35.1% in the test with NCI-H322M lung; 36% in the test with HOP-62 NSCLC; 0.841% (active) with NCI-H460 lung; 12.7% with HOP-92 NSCLC. Moreover, the growth in the test with NCI-H522 lung was 5.55% (active); in the test with A549/ATCC NSCLC, 27.3%; with 786-0 renal, 12.6%; in the test with COLO 205 colon, 5.33% (active).

For `COc1ccc(C(=O)N2c3ccccc3Sc3ccccc32)c(C(F)(F)F)c1`, the growth in the test on NCI-H23 lung is 24.4%; in the test with NCI-H226 lung it was 13.1%; with NCI-H322M lung, 53.4%; with HOP-62 NSCLC, 42.8%; with NCI-H460 lung it was 9.51% (active); in the test with HOP-92 NSCLC, 15%. For the same compound, the growth in the test on NCI-H522 lung is 2% (active); in the test on A549/ATCC NSCLC, 25.3%; in the test with 786-0 renal, 38.8%; in the test with COLO 205 colon, -13.9% (active).

Consider `Cc1n[nH]c2ccc(Br)cc2c1=O`, for which the growth with NCI-H23 lung is 98.3%; with NCI-H226 lung, 96.5%; in the test on NCI-H322M lung it was 98.7%; in the test with HOP-62 NSCLC, 93.9%; in the test with NCI-H460 lung, 110%; in the test with HOP-92 NSCLC, 103%. In addition, the growth was 83.6% with NCI-H522 lung, 99% with A549/ATCC NSCLC, 102% with 786-0 renal and 106% with COLO 205 colon.

Values taken from PubChem BioAssay (NCI).
